Measurements from PubChem BioAssay (Tox21).
Results filed as inconclusive are left out. A number with no mark means an inactive call. The call rests on the fitted dose curve; in most records, active means well fitted activation curve with a large enough effect in the signal ratio in the repeat runs (not every such curve was filed as active); inconclusive means weak or mixed curves; inactive means flat fitted curve, though single readings scatter; the % refers to the signal ratio.

Experiment: qHTS assay to identify small molecule agonists of the hypoxia (HIF-1) signaling pathway (AID 1224846)
Settings: HRE-bla ME-180 cells, beta-lactamase ratio, 17 h; series mostly up to 76.8 µM; activation: at the top concentration
Excerpt: U.S. Tox21 Program National Center for Advancing Translational Sciences [NCATS] NIH Chemical Genomics Center [NCGC] U.S. Environmental Protection Agency [EPA] National Institutes of Environmental Health Sciences [NIEHS] National Toxicology Program [NTP] U.S. Food and Drug Administration [FDA] Tox21 Assay Overview: Hypoxia-inducible factor-1 (HIF-1) is the major hypoxia-regulated transcription factor that controls cellular responses to low oxygen concentration. HIF-1 is composed of two subunits: hypoxia responsive HIF-1-alpha and constitutively expressed HIF-1-beta, which is also known as aryl hydrocarbon receptor nuclear translocator. During hypoxic conditions, HIF-1-alpha heterodimerizes with HIF-1-beta and translocates into the nucleus where the HIF-1 complex binds to the hypoxia-response element (HRE) and activates expression of target genes such as VEGF (vascular endothelial growth factor). The HIF-1 pathway is essential to normal growth and development, and is involved in the pathophysiology of cancer, inflammation, and ischemia. Using a beta-lactamase reporter-gene under control of the hypoxia response element, a cell-based assay [CellSensor(TM) HRE-bla ME-180 from Life Technologies, Carlsbad, CA] was used to measure hypoxia-induced signaling. Tox21 10K library compounds were measured for their ability to induce the reporter gene activity.
Tox21 Assay Protocol Summary: HRE-bla ME-180 cells were dispensed at 2,000 cells per well in 6 uL of assay medium containing 0.5% dialyzed FBS into black wall/clear-bottom 1536-well plates using a Multidrop Combi (Thermo Scientific, Waltham, MA) dispenser. After the assay plates were incubated at 37C and 5% CO2 for 5 hrs, 23 nL of compounds dissolved in DMSO, positive controls or DMSO only was transferred to each well of the assay plate using a Pintool station (Kalypsys, San Diego, CA). The assay plates were incubated at 37C and 5% CO2 for 17 hrs. One uL of LiveBLAzerTM B/G FRET substrate (CCF4-AM) (Life Technologies) was added to each well using a Flying Reagent Dispenser (Aurora Discovery, San Diego, CA).
On the % scale 0 is the no-effect control and ±100 the full control effect.

| Structure (SMILES) | activation |
| --- | --- |
| CC(C)(O)C(=O)O | -0.784% |
| CC(C)CCCCCCCOC(=O)c1ccc(C(=O)OCCCCCCCC(C)C)c(C(=O)OCCCCCCCC(C)C)c1 | -0.971% |
| CC(C)(C)NCC(O)COc1ccc(NC(=O)NC2CCCCC2)cc1 (stereo not given) | -0.0527% [at 35.5 µM] |
| CCCCCCCCCCCCCCCCC(=O)O | 0.0619% [at 35.5 µM] |
| CCCCCCCCCCCC(=O)OCC | -1.3% |
| O=C(O)c1cccc(C(=O)O)c1C(=O)O | -0.374% |
| [O-][n+]1ccc(Cl)cc1 | -0.586% |
| CC(C)NC(=O)c1ccccc1N | 0% |
| CCCCCCCCOCCCN | 2.58% |
| C=CCCC | 0.233% |
| Cc1nc2sccn2c(=O)c1CCN1CCC(=C(c2ccc(F)cc2)c2ccc(F)cc2)CC1 | 2.76% [at 35.5 µM] |
| COC(=O)C(C)(C)C | 1.91% |
| CC(C)(C)c1cc(C=O)cc(C(C)(C)C)c1O | -0.236% [at 35.5 µM] |
| C/C=C1\[C@H]2C=C(C)C[C@]1(N)c1ccc(=O)[nH]c1C2 | -0.284% [at 35.5 µM] |
| N#CCCCC(C#N)CCC#N (stereo not given) | -1.23% |
| CCn1nc(Cc2ccccc2)cc1C1CCN(C[C@H]2C[C@H](N(C)[C@@H](C(=O)O)C(C)C)C[C@@H]2c2cccc(F)c2)CC1 | 0.757% |
| CCCC1CCCC(=O)O1 (stereo not given) | -1.21% |
| Cc1c(Cl)cccc1[N+](=O)[O-] | 0.309% |
| OCCCO | -0.494% |
| NC(=O)c1ccccc1C(N)=O | 0.0653% |

| Structure (SMILES) | activation |
| --- | --- |
| CC(C)(C)c1ccc(CCC=O)cc1 | 0.426% |
| CCCCC(CC)COCCC#N (stereo not given) | -0.214% |
| C=CC(=O)NC(C)(C)C | -1.37% |
| Cc1ccc(NC=O)c(C)c1 | -0.219% |
| CCCc1ccc(OC)cc1 | -0.109% |
| O=C(O)c1cc(C(=O)O)c(C(=O)O)cc1C(=O)O | -0.166% |
| OCCOc1cccc(OCCO)c1 | -1.1% |
| Cc1nc(C)c(C)nc1C | -1.77% |
| C=CC(O)CCCCC (stereo not given) | -1.01% |
| Nc1ccc(-c2ccc(F)cc2)cc1 | 1.27% |
| CS(C)=O | 0.132% |
| CCC(=O)O[C@@H]1C[C@H]2CC[C@]1(C)C2(C)C | -1.35% |
| CCCCCCCCCC(C)C=O (stereo not given) | 1.27% |
| CC(COc1ccccc1)NC(C)C(O)c1ccc(O)cc1 (stereo not given) | -0.627% [at 35.5 µM] |
| CC(C)Oc1ccccc1O | 0.587% |
| Cc1ccc(Cl)c(OCC(O)CNC(C)(C)C)c1 (stereo not given) | 1.16% [at 35.5 µM] |
| CCCCCCCCCCCCCCCCCCCl | 0.175% [at 7.01 µM] |
| O=C(O)CCc1nc2ccccc2[nH]1 | 2.03% [at 35.5 µM] |
| CC(C)Cc1nccs1 | 0.232% |
| C/C(=C(\CCO)SS/C(CCO)=C(\C)N(C=O)Cc1cnc(C)nc1N)N(C=O)Cc1cnc(C)nc1N | -0.296% [at 35.5 µM] |
